BH1578 lux ind: inducers of Vibrio cholerae quorum light production without autoinducers, primary screen, BH1578 luxS cqsA deficient, single point. AID 588436, 2011. V. cholerae BH1578 lux reporter, luminescence, 6 h. 350,000 compounds, 0.16% hits. activation, % at 18.7 µM; in the data active means activation mostly above about 9.7%, no sharp cut-off; inconclusive means no clear call, values can overlap the other calls; inactive means mostly below about 3.7%
MazF activator: activators of E. coli MazEF toxin-antitoxin RNase, primary screen, biochemical, fluorescence, uHTS; Endoribonuclease toxin MazF (Escherichia coli (strain K12)), P0AE70; FAM/BHQ RNA-DNA oligo cleavage fluorescence, 5 h; activation, % at 20 µM; 350,000 compounds, 0.32% hits; in the data active means activation above about 50%
Anthrax LF inh2: Bacillus anthracis LF protease inhibitors, primary screen, biochemical, multiplex microsphere, MLPCN library; inhibition, % at 10 µM; AID 588501, 2011; 360,000 compounds, 0.12% hits; multiplex microsphere protease cleavage assay; Lethal factor (Bacillus anthracis), P15917
BoNT-F LC inh: BoNT/F light chain protease inhibitors, primary screen, biochemical, flow cytometry, MLPCN library | Multiplex microsphere protease cleavage assay | inhibition, % at 10 µM | 360,000 compounds, 0.22% hits | AID 588497, 2011; in the data active means inhibition above about 35%, passing the limit was not always enough; inconclusive means no clear call, values can overlap the other calls
BoNT-A LC inh2: BoNT/A light chain protease inhibitors, primary screen, biochemical, flow cytometry, MLPCN library; Botulinum neurotoxin type A light chain protease (Clostridium botulinum A str. ATCC 3502); multiplex microsphere protease substrate cleavage; inhibition, % at 10 µM; 360,000 compounds, 0.17% hits; AID 588499, 2011
Bead autofluor: flagged as autofluorescent in microsphere protease counterscreen; AID 624483; 360,000 compounds, 3.1% hits; fluorescence intensity (no concentration beside the values); compound autofluorescence counterscreen, microsphere flow cytometry; stronger effect = higher value; in the data active means fluorescence intensity above about 16000; inconclusive means no clear call, values can overlap the other calls
A number is an active result; 0 = inactive; ? = inconclusive; - = no result shown. Only some compounds are listed: those with a hit (about 3.9% of all), similar ones and a draw of the others. Unless noted, no stated cut-off is given here; in the data, active means inhibition above about 30%; inconclusive means no clear call, values can overlap the other calls; inactive means below that.

SMILES | BH1578 lux ind | MazF activator | Anthrax LF inh2 | BoNT-F LC inh | BoNT-A LC inh2 | Bead autofluor
Cc1cc(SCC(=O)NN)c2cc(Br)ccc2n1 | 0 | 0 | 0 | ? | 0 | 0
Cc1ccc(NC(=S)NCCN2CCOCC2)cc1F | 0 | 0 | 0 | 0 | 0 | 0
CCOC(=O)c1c(NC(=S)Nc2ccc(Cl)cc2)sc2c1CCN(C)C2 | 0 | 171 | 34 | 0 | 46 | 0
CC(C)(C)NC(=O)C(c1c[nH]c2ccccc12)N(C(=O)Cn1nnc(-c2ccc(F)cc2)n1)c1cccc(O)c1 (centres undefined) | 0 | 0 | 0 | 0 | 0 | 0
CCCOc1ccc(N2C(=O)CC(N(Cc3ccco3)C(=O)CC)C2=O)cc1 (centres undefined) | 0 | 0 | 0 | 0 | 0 | 0
C=CCn1c(CNC(=O)c2ccco2)nnc1SCC(=O)Nc1cccc(F)c1 | 0 | 0 | 0 | 0 | 0 | 0
CC12CCC(C(=O)NCc3ccc(Cl)cc3)(OC1=O)C2(C)C (centres undefined) | 0 | 0 | 0 | 0 | 0 | 21504
CC(=O)N1CC=C2C(C#N)=C(N)C(C#N)(C#N)[C@H](c3ccoc3)[C@H]2C1 | 0 | 0 | 0 | 0 | 0 | 23512
CC(=O)c1c(C(C)=O)c(C)n(-c2ccc(C)c(NC(=O)c3ccccc3Cl)c2)c1C | 0 | 0 | 0 | 0 | 0 | 16183
CC(C)C1Oc2ccccc2N(CC(=O)NCCCN2C(C)CCCC2C)C1=O (centres undefined) | 0 | 0 | 0 | 0 | 0 | 23299
CCOC(=O)c1nn(-c2ccc(F)cc2)c2nc(CC(C)C)c(C#N)c(=O)n12 | 0 | 0 | 0 | 0 | 0 | 18268
CCCNC(=O)C1(C)CCCN(CC(=O)c2ccc3c(c2)OCCO3)C1 (centres undefined) | 0 | - | 0 | 0 | 0 | 0
O=[N+]([O-])c1ccc(-c2cn3nc(-c4ccccc4)c(-c4ccccc4)nc3n2)cc1 | 0 | 163.6 | - | - | - | -
CC(=N)c1c(O)c2ccccc2oc1=O | 0 | 0 | 0 | 0 | 0 | 0
CCN1C(=O)/C(=C\C=C\c2ccccc2[N+](=O)[O-])SC1=S | 0 | 0 | 0 | 0 | 0 | 0
O=C(c1ccc(CS(=O)(=O)c2cccc(C(F)(F)F)c2)o1)N1CCN(c2ccccn2)CC1 | 0 | 0 | 0 | 0 | ? | 23435
CC1(CC(=O)N/N=C/c2cc3c(cc2Br)OCO3)OCCO1 | 0 | 0 | 0 | 0 | 0 | 0
O=S(=O)(CCSc1ccc(C(F)(F)F)cn1)c1ccccc1 | 0 | 0 | 0 | 0 | 0 | 0
CCOC(=O)/C=C/C(=O)N1CCN(C(=O)/C=C/C(=O)OCC)CC1 | 0 | 0 | 0 | 0 | 0 | 0
C/C(=C\C(=O)c1ccc(C)o1)Nc1ccc2c(c1)OCO2 | 0 | 0 | 0 | 0 | 0 | 23606
COc1ccc(C)cc1NC(=O)CSc1nnc2ccc(-c3cccnc3)nn12 | 0 | 0 | 0 | 0 | 0 | 0
Cn1cnnc1-c1cccc(NC(=O)c2cc(F)c(F)cc2Cl)c1 | 0 | 0 | 0 | 0 | 0 | 0
O=C(Nc1ccc(S(=O)(=O)Nc2ccccn2)cc1)c1cccc(Br)c1 | 0 | 0 | 0 | 0 | 0 | 0
Nc1c(N(CCC2=CCCCC2)C(=O)CCCOc2ccccc2)c(=O)[nH]c(=O)n1Cc1ccccc1 | 0 | 0 | 0 | 0 | 0 | ?
O=C(CC(Nc1ccccc1)C(=O)O)c1ccccc1 (centres undefined) | 0 | 0 | 0 | 42.0 | 0 | 0
SMILES | BH1578 lux ind | MazF activator | Anthrax LF inh2 | BoNT-F LC inh | BoNT-A LC inh2 | Bead autofluor
CCSc1ccccc1C(=O)NCc1ccc(S(N)(=O)=O)cc1 | 0 | 0 | 0 | 0 | 0 | 23721
CCCNC(=O)Cn1sc2nc(C)cc(C)c2c1=O | 0 | 0 | 0 | 0 | 0 | 0
O=C(Nc1cccnc1)c1cc(-c2cccnc2)nc2ccc(Br)cc12 | 0 | 0 | 0 | 0 | 0 | 21271
Cc1onc(-c2ccccc2)c1C(=O)Nc1cccnc1 | - | 0 | 0 | 0 | 0 | 0
CCCCn1c(SCC(=O)Nc2nnc(C)s2)nc2c1c(=O)n(C)c(=O)n2C | 0 | 0 | 0 | 0 | ? | 22970
CC(C)CN(C(=O)COC(=O)Cc1n[nH]c(=O)c2ccccc12)C1CCS(=O)(=O)C1 (centres undefined) | 0 | 0 | 0 | 0 | ? | 21604
CCN1CCN(CC(=O)Nc2ccc(S(=O)(=O)N3C(C)CCCC3C)cc2)CC1 (centres undefined) | 0 | 0 | 0 | 0 | 0 | 0

Screening results from PubChem BioAssay.
